Test [1] can be described thus: NCI Yeast Anticancer Drug Screen. Data for the rad50 strain (AID 155).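 Further: 0% = growth of vehicle-only cultures of the same strain.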 The note with it: S. cerevisiae rad50 strain growth inhibition, stronger effect = higher value. In a few lines:
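Inhibition values express reduced yeast growth in compound-treated cultures relative to vehicle-treated controls.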

Test [2] in a line: NCI Yeast Anticancer Drug Screen. Data for the mec2-1 strain (AID 157). The note with it: S. cerevisiae mec2-1 strain, stronger effect = higher value. Summed up:
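mec2-1 yeast strain, carrying an alteration in DNA damage repair or cell cycle control, was exposed to compounds; growth inhibition was measured relative to vehicle-treated controls.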

Test [3] in a line: NCI Yeast Anticancer Drug Screen. Data for the sgs1 mgt1 strain (AID 161).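 Further: 0% = growth of cultures given vehicle only.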 The note with it: S. cerevisiae sgs1 mgt1 strain, stronger effect = higher value. In a few lines:
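Growth of a repair-deficient yeast mutant was monitored after compound treatment and expressed as inhibition relative to vehicle-treated cultures.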

A short description of test [4]: NCI Yeast Anticancer Drug Screen. Data for the cln2 rad14 strain (AID 165).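 Further: 0% = growth equal to vehicle treated cultures.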 The note with it: S. cerevisiae cln2 rad14 strain, stronger effect = higher value. Summed up:
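Yeast carrying cln2 and rad14 alterations (cell cycle control and DNA damage repair) were exposed to compounds. Growth inhibition was measured against vehicle-treated controls.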

Test [5] in a line: NCI Yeast Anticancer Drug Screen. Data for the bub3 strain (AID 167). As to conditions: S. cerevisiae bub3 mutant strain, stronger effect = higher value. In a few lines:
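Steps: expose the mutant yeast strain to compound; grow alongside vehicle-treated cultures; measure growth; express inhibition against the vehicle cultures.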

A short description of test [6]: NCI Yeast Anticancer Drug Screen. Data for the mlh1 rad18 strain (AID 175). The note with it: S. cerevisiae mlh1 rad18 strain growth inhibition, stronger effect = higher value. Summed up: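 Growth inhibition of the yeast strain was measured after compound exposure and expressed relative to vehicle-treated controls. The strain carries defined defects in DNA damage repair.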

Setting [7] is: at 5.0 µM (retest, dose inferred, filed as 0.5).
[8] abbreviates: at 50.0 µM (retest, dose inferred, filed as 5.0).

The structures appear in SMILES notation. The panel holds about 79,000 compounds, 15% with a hit somewhere; the sample as a whole holds those more often. Unmarked numbers belong to inactive results. Activity calls are given as the source filed them. No stated cut-off is given here; in the data, active means growth inhibition above about 70%; inactive means the rest.

`CCOC(=O)C1=C(c2ccccc2)OC(N)=C(C#N)C1c1ccc(C)cc1` (stereo not given): the growth inhibition was 4% in test [1] (setting [7]); 25% in test [1] (setting [8]); 77.1% (active) in test [1] (at 50.0 µM); 0% in test [2] (setting [7]); 66% in test [2] (setting [8]); 89.5% (active) in test [2] (at 50.0 µM). The growth inhibition was 10% in test [3] (setting [7]); 64% in test [3] (setting [8]); 92.5% (active) in test [3] (at 50.0 µM); -4% in test [4] (setting [7]); 29% in test [4] (setting [8]); 89% (active) in test [4] (at 50.0 µM). Besides, the growth inhibition in test [5] (setting [7]) is 1%; in test [5] (setting [8]), 50%; in test [5] (at 50.0 µM), 80.1% (active); in test [6] (setting [7]) it was -2%; in test [6] (setting [8]), 65%; in test [6] (at 50.0 µM) it was 85.9% (active).
As to `C=CCC1=C(C)C(OC(=O)/C=C/c2ccccc2Cl)CC1=O` (stereo not given), the growth inhibition in test [1] (setting [7]) was 17%; in test [1] (setting [8]) it was 81% (active); in test [1] (at 50.0 µM), 86.2% (active); in test [2] (setting [7]), 0%; in test [2] (setting [8]), 88% (active); in test [2] (at 50.0 µM), 85.1% (active). For the same compound, the growth inhibition in test [3] (setting [7]) is 13%; in test [3] (setting [8]) it was 88% (active); in test [3] (at 50.0 µM) it was 72.2% (active); in test [4] (setting [7]), -6%; in test [4] (setting [8]), 89% (active); in test [4] (at 50.0 µM) it was 69%. In addition, the growth inhibition in test [5] (setting [7]) is 3%; in test [5] (setting [8]) it was 90% (active); in test [5] (at 50.0 µM), 95.4% (active); in test [6] (setting [7]), 8%; in test [6] (setting [8]), 89% (active); in test [6] (at 50.0 µM), 84.3% (active).
For the compound `COC(OC)C1C2C3C=CC(C4C(=O)OC(=O)C34)C12` (stereo not given), the growth inhibition in test [1] (setting [7]) is -5%; in test [1] (setting [8]), 0%; in test [1] (at 50.0 µM) it was 76.5% (active); in test [2] (setting [7]), -16%; in test [2] (setting [8]), -4%; in test [2] (at 50.0 µM), 98.4% (active). In addition, the growth inhibition in test [3] (setting [7]) was -15%; in test [3] (setting [8]), -13%; in test [3] (at 50.0 µM), 29.4%; in test [4] (setting [7]) it was -2%; in test [4] (setting [8]), -5%; in test [4] (at 50.0 µM) it was 98.3% (active). Further, the growth inhibition in test [5] (setting [7]) was 0%; in test [5] (setting [8]) it was 14%; in test [5] (at 50.0 µM), 97.2% (active); in test [6] (setting [7]), 6%; in test [6] (setting [8]), 2%; in test [6] (at 50.0 µM), 98.6% (active).
For `O=C(O)CN1CCNCCN(CC(=O)O)CCNCC1`, the growth inhibition in test [1] (setting [7]) is 66%; in test [1] (setting [8]), 94% (active); in test [1] (at 50.0 µM), 50.7%; in test [2] (setting [7]), 59%; in test [2] (setting [8]) it was 93% (active); in test [2] (at 50.0 µM), 76.1% (active). Further, the growth inhibition was 56% in test [3] (setting [7]); 94% (active) in test [3] (setting [8]); 69.8% in test [3] (at 50.0 µM); 25% in test [4] (setting [7]); 85% (active) in test [4] (setting [8]); 54.8% in test [4] (at 50.0 µM). The growth inhibition was 60% in test [5] (setting [7]); 95% (active) in test [5] (setting [8]); 56.2% in test [5] (at 50.0 µM); 66% in test [6] (setting [7]); 94% (active) in test [6] (setting [8]); 56% in test [6] (at 50.0 µM).
Turning to `CCCCCCCCCCN1CCN(C(=O)OCC)CC1`, the growth inhibition in test [1] (setting [7]) was 51%; in test [1] (setting [8]), 68%; in test [1] (at 50.0 µM) it was 95% (active); in test [2] (setting [7]), 54%; in test [2] (setting [8]), 77% (active); in test [2] (at 50.0 µM) it was 72.2% (active). Also, the growth inhibition in test [3] (setting [7]) was 67%; in test [3] (setting [8]), 97% (active); in test [3] (at 50.0 µM), 94.7% (active); in test [4] (setting [7]) it was 58%; in test [4] (setting [8]) it was 67%; in test [4] (at 50.0 µM), 90.7% (active). The growth inhibition was 62% in test [5] (setting [7]); 80% (active) in test [5] (setting [8]); 95.8% (active) in test [5] (at 50.0 µM); 79% (active) in test [6] (setting [7]); 91% (active) in test [6] (setting [8]); 89.2% (active) in test [6] (at 50.0 µM).
With `CC(C)CCCC(C)C1CCC2C3CC=C4CC(OC(=O)Nc5ccc(S(=O)(=O)c6ccc(F)cc6)cc5)CCC4(C)C3CCC12C` (stereo not given), the growth inhibition was 3% in test [1] (setting [7]); 2% in test [1] (setting [8]); 96.3% (active) in test [1] (at 50.0 µM); 1% in test [2] (setting [7]); 4% in test [2] (setting [8]); 98% (active) in test [2] (at 50.0 µM). Moreover, the growth inhibition in test [3] (setting [7]) was 0%; in test [3] (setting [8]) it was 0%; in test [3] (at 50.0 µM), 97.8% (active); in test [4] (setting [7]), 3%; in test [4] (setting [8]), 9%; in test [4] (at 50.0 µM), 51.5%. For the same compound, the growth inhibition is 1% in test [5] (setting [7]); -12% in test [5] (setting [8]); 96.7% (active) in test [5] (at 50.0 µM); 4% in test [6] (setting [7]); -6% in test [6] (setting [8]); 96.4% (active) in test [6] (at 50.0 µM).
`COC(=O)c1ccc2ccccc2c1`: the growth inhibition was 5% in test [1] (setting [7]); 15% in test [1] (setting [8]); 47% in test [1] (at 50.0 µM); -1% in test [2] (setting [7]); 4% in test [2] (setting [8]); 28.1% in test [2] (at 50.0 µM). The growth inhibition is 1% in test [3] (setting [7]); 4% in test [3] (setting [8]); 22.4% in test [3] (at 50.0 µM); 2% in test [4] (setting [7]); -4% in test [4] (setting [8]); 24.6% in test [4] (at 50.0 µM). Also, the growth inhibition is 5% in test [5] (setting [7]); 29% in test [5] (setting [8]); 80.2% (active) in test [5] (at 50.0 µM); 5% in test [6] (setting [7]); 11% in test [6] (setting [8]); 34.3% in test [6] (at 50.0 µM).
For `Cc1cccc2c1nc1ccccc1[n+]2C`, the growth inhibition in test [1] (setting [7]) was -2%; in test [1] (setting [8]) it was 97% (active); in test [1] (at 50.0 µM) it was 98.3% (active); in test [2] (setting [7]), 7%; in test [2] (setting [8]), 97% (active); in test [2] (at 50.0 µM), 97.7% (active). For the same compound, the growth inhibition in test [3] (setting [7]) was -2%; in test [3] (setting [8]), 97% (active); in test [3] (at 50.0 µM), 98.5% (active); in test [4] (setting [7]), 2%; in test [4] (setting [8]) it was 96% (active); in test [4] (at 50.0 µM) it was 87.8% (active). Further, the growth inhibition was -2% in test [5] (setting [7]); 91% (active) in test [5] (setting [8]); 98.2% (active) in test [5] (at 50.0 µM); 6% in test [6] (setting [7]); 95% (active) in test [6] (setting [8]); 97.5% (active) in test [6] (at 50.0 µM).
On to `O=C1C(Cl)=C(N2CCN(c3ccccn3)CC2)C(=O)c2ncccc21`, for which the growth inhibition in test [1] (setting [7]) is 40%; in test [1] (setting [8]) it was 94% (active); in test [1] (at 50.0 µM), 85.3% (active); in test [2] (setting [7]), 21%; in test [2] (setting [8]) it was 98% (active); in test [2] (at 50.0 µM), 88.8% (active). Moreover, the growth inhibition in test [3] (setting [7]) was 23%; in test [3] (setting [8]), 97% (active); in test [3] (at 50.0 µM) it was 91% (active); in test [4] (setting [7]), 10%; in test [4] (setting [8]) it was 96% (active); in test [4] (at 50.0 µM), 89.4% (active). Moreover, the growth inhibition in test [5] (setting [7]) was 50%; in test [5] (setting [8]), 98% (active); in test [5] (at 50.0 µM), 88.6% (active); in test [6] (setting [7]), 34%; in test [6] (setting [8]), 97% (active); in test [6] (at 50.0 µM), 89.1% (active).
As for `CN(C)C(=S)N/N=C/c1ccccn1`, the growth inhibition was 94% (active) in test [1] (setting [7]); 98% (active) in test [1] (setting [8]); 98.7% (active) in test [1] (at 50.0 µM); 95% (active) in test [2] (setting [7]); 98% (active) in test [2] (setting [8]); 98.9% (active) in test [2] (at 50.0 µM). Besides, the growth inhibition in test [3] (setting [7]) is 95% (active); in test [3] (setting [8]), 99% (active); in test [3] (at 50.0 µM), 98.4% (active); in test [4] (setting [7]), 95% (active); in test [4] (setting [8]) it was 99% (active); in test [4] (at 50.0 µM) it was 98.3% (active). In addition, the growth inhibition in test [5] (setting [7]) was 95% (active); in test [5] (setting [8]), 97% (active); in test [5] (at 50.0 µM), 99% (active); in test [6] (setting [7]), 95% (active); in test [6] (setting [8]), 98% (active); in test [6] (at 50.0 µM) it was 98.8% (active).

The record behind these values is PubChem BioAssay (NCI).
